According to PubChem BioAssay (NCI):
About 83,000 compounds went through this panel and 20% of them were active in at least one assay; those are over-represented in the sample as a whole.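 Step 1: grow cells in 96-well plates. Step 2: add test compound at a single concentration. Step 3: incubate 48 h. Step 4: record percent growth.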 Active and inactive are the calls of the source. How the source made its calls: active means growth percent below 10; inactive means the rest.

Experiments:
Assay in all cases: NCI-60 one-dose screen, 48 h (100 = growth as untreated, 0 = no growth, -100 = all killed)
Settings in all cases: 10 µM unless noted
[1] = test system: SK-MEL-2 melanoma
[2] = test system: EKVX NSCLC
[3] = test system: SN12C renal
[4] = test system: UO-31 renal
[5] = test system: TK-10 renal
[6] = test system: ACHN renal
[7] = test system: CAKI-1 renal
[8] = test system: CCRF-CEM leukemia
[9] = test system: MOLT-4 leukemia
[10] = test system: A498 renal

Measured: growth

O=C1NCCN1/N=C/c1c(Cl)n(Cc2ccc(Cl)cc2)c2ccccc12
active: [7] -18.9%
inactive: [1] 91.7% | [2] 88.9% | [3] 85.8% | [4] 72.4% | [5] 90.8% | [6] 94.4% | [8] 89% | [9] 65.6%

COc1ccc(-c2cc(-c3ccc(Cl)cc3)c(C#N)c(=O)n2CCCCC(=O)NO)cc1
inactive: [1] 88% | [2] 71.9% | [3] 68.7% | [5] 70.4% | [6] 34.6% | [10] 95.4% | [8] 63.9% | [9] 80.6%
active: [4] -16.4% | [7] -13.2%

CC(=O)c1c(/C=C/c2ccc(C)cc2)c2ccccc2[nH]c1=O
inactive: [1] 107% | [2] 95.1% | [3] 83.2% | [4] 49.6% | [5] 106% | [6] 91% | [7] 67.6% | [8] 105% | [9] 87.1%

C#CCOc1cccc(-c2ncnc3cc(NC(=O)CCl)ccc23)c1
active: [1] -4.29% | [3] -65.8% | [4] -93.7% | [6] -99.6% | [7] -94.4% | [8] -15.6% | [9] -6.64%
inactive: [2] 11% | [5] 11.8% | [10] 59.4%

CNc1nc2ncc(-c3c(C)noc3C)cc2n1Cc1ccccc1
inactive: [1] 67.4% | [2] 62.6% | [3] 71.1% | [4] 21.3% | [5] 24.3% | [6] 42.1% | [7] 36.7% | [8] 50.5%

CC/C(=C(/c1ccc(Cl)cc1)c1ccc(OCCCN(C)C)cc1)c1ccc(OC)cc1
inactive: [1] 105% | [2] 91% | [3] 83.3% | [4] 62.5% | [5] 66.7% | [6] 83.6% | [7] 82.3% | [10] 76.3% | [8] 37% | [9] 28.1%

CC1(C)CC[C@]2(CO)CC[C@]3(C)[C@H](CC[C@@H]4[C@@]5(C)CC[C@H](O)C(C)(C)[C@@H]5CC[C@]43C)[C@H]2[C@H]1O
inactive: [1] 104% | [2] 106% | [3] 65.6% | [4] 114% | [5] 58.7% | [6] 77.2% | [7] 99.9% | [8] 98.5% | [9] 86.3%

COC1CC(O)C2=C(CC3C(/C(C)=C\CC=C(C)C)CCC3(C)O2)C1=O (stereo not given)
inactive: [1] 96.9% | [2] 105% | [3] 107% | [4] 89.6% | [5] 92.4% | [6] 111% | [7] 107% | [8] 88.1% | [9] 92.2%

COc1ccc(/C=C/C(=O)c2ccc(-n3cc(CN4CCN(c5cc6c(cc5F)c(=O)c(C(=O)O)cn6C5CC5)CC4)nn3)cc2)cc1
inactive: [1] 97% | [2] 96.6% | [3] 32.6% | [4] 54.9% | [5] 104% | [6] 85% | [7] 67.8% | [10] 68.2% | [8] 44% | [9] 64.2%

C=C(c1ccc(OC)c(/C=C/C(=O)c2cc(OC)c(OC)c(OC)c2)c1)c1cc(OC)c(OC)c(OC)c1
inactive: [2] 15% | [5] 24.3% | [7] 24.6% | [8] 17.9% | [9] 12%
active: [1] 3.16% | [3] -13.9% | [4] -85.6% | [6] -79.9%

Nc1ccc(Cl)c2c(=O)c3ccccc3[nH]c12
inactive: [1] 81.2% | [2] 75.2% | [3] 89.2% | [4] 65.1% | [5] 78.1% | [6] 80.8% | [7] 77.7% | [8] 100% | [9] 74.1%

COc1cc(C(=O)c2c(-c3ccccc3)oc3ccccc23)cc(OC)c1O
inactive: [1] 50.9% | [2] 51.3% | [3] 43.9% | [4] 51.9% | [5] 78.4% | [6] 41.7% | [7] 32.7% | [8] 13.9% | [9] 28.6%
active: [10] 1.19%

COC(=O)c1nc(-c2ccc(C)cc2)oc1N1CCOCC1
inactive: [1] 106% | [2] 92.8% | [3] 93.1% | [4] 83.7% | [5] 81.6% | [6] 102% | [7] 90.3% | [10] 77.4% | [8] 85% | [9] 80.8%

C#CCOc1cc(/C=N/Nc2nc(-c3ccc(OC)cc3)cs2)ccc1O
inactive: [1] 93.3% | [2] 67.8% | [3] 86.8% | [4] 72.6% | [5] 94.2% | [6] 90.8% | [7] 77.6% | [10] 82.4% | [8] 82.2% | [9] 87.3%

C1=C2CCCC3=Cc4ccccc4OC23Oc2ccccc21
inactive: [1] 36% | [2] 57.8% | [3] 34.4% | [4] 43.3% | [5] 55.4% | [6] 47.3% | [7] 27.2% | [8] 18.3% | [9] 17.5%

COc1ccc(-c2ccc(-c3ccc(C(=N)N)nc3)s2)cc1
inactive: [1] 88.3% | [2] 38.8%
active: [3] -78.9% | [4] -96.8% | [5] -65.8% | [6] -100% | [7] -92.3% | [8] -43.4% | [9] -53.7%

C(CCCSC1=NCCN1)CCSC1=NCCN1
inactive: [1] 122% | [2] 109% | [3] 103% | [4] 80.3% | [5] 122% | [6] 100% | [7] 101% | [10] 103% | [8] 101% | [9] 102%

CCCCCCCCOC(=O)c1c(C)[nH]c(/C=C2\N=C(c3ccc[nH]3)C=C2OC)c1C
inactive: [2] 27.8% | [3] 11.7% | [8] 17.7%
active: [1] -70.3% | [4] -52.1% | [5] 9.67% | [6] -18.9% | [7] -13.2% | [9] 4.33%

COC(=O)c1cc(-c2cc(OC)c(OC)c(OC)c2)[nH]c1N/N=C/c1c(Cl)cccc1Cl
inactive: [2] 64.4% | [3] 40.6% | [4] 40.9% | [6] 10.1% | [8] 35.6% | [9] 33.2%
active: [1] -21.2% | [5] -47.6% | [7] 7.04%

CCOC(=O)C1=CCC(n2cc(F)c(=O)[nH]c2=O)O1 (stereo not given)
inactive: [1] 103% | [2] 118% | [3] 104% | [4] 87.8% | [5] 110% | [6] 103% | [7] 102% | [8] 97.4% | [9] 92.9%

Cc1ccc2c(c1)CC(O)CC1C(=O)N(CCO)CC(=O)N21 (stereo not given)
inactive: [1] 86.2% | [2] 104% | [3] 100% | [4] 95.8% | [5] 88.6% | [6] 104% | [7] 92.6% | [10] 99.4% | [8] 104% | [9] 92.2%

Cc1ccc(S(=O)(=O)N(CCC(=O)O)c2ccccc2)cc1
inactive: [1] 109% | [2] 108% | [3] 109% | [4] 106% | [5] 119% | [6] 106% | [7] 93.9% | [10] 81.3% | [8] 94.4% | [9] 106%

O=C(/C=C/c1ccco1)Nc1ncc(Cc2ccc(F)cc2)s1
inactive: [1] 48.8% | [2] 29.1% | [3] 28.5% | [4] 47.6% | [5] 62.3% | [6] 40.2% | [7] 34.4% | [10] 19.3% | [8] 21.9% | [9] 20.9%

C=C(CNCCc1ccc(O)cc1)[C@@H]1CC[C@]2(CO)CC[C@]3(C)[C@H](CC[C@@H]4[C@@]5(C)CCC(N)C(C)(C)[C@@H]5CC[C@]43C)[C@@H]12 (stereo not given in full)
inactive: [10] 64.5%
active: [1] -81.4% | [2] -62.8% | [3] -81.7% | [4] -98.9% | [5] -84.5% | [6] -71.9% | [7] -81.8% | [8] -26.8% | [9] -32.4%

Cn1cc(-c2csc(-c3cn(C)c4ccc(F)cc34)n2)c2cnccc21
active: [2] -13.1% | [3] -29.9% | [4] -69.7% | [5] -20.2% | [6] -89.6% | [7] -43.9% | [8] -11.6% | [9] -36.1%
inactive: [1] 88.9%

O=C(OCc1ccc2c(Br)cc(Br)c(O)c2n1)N1CCN(C(=O)c2cc3ccccc3[nH]2)CC1
inactive: [1] 44.8% | [2] 29.9% | [3] 31.3% | [4] 12.8% | [5] 47.5% | [6] 14.4% | [7] 23% | [8] 21.2% | [9] 35.5%
